High-throughput results from PubChem.
Hits are enriched below; roughly 32% of the tested compounds scored in any of these assays.
PostGolgi yeast – growth inhibition of a yeast mutant, post-Golgi transport screen | post-Golgi transport phenotypic cell assay | inhibition, % at 10 µM | hit rate 0.9% among 98,000 | AID 739;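 note: yeast cells grown in 1536-well plates; yeast grown about 18 h at 30C before absorbance read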
CYP2C19 inh – inhibitors of human CYP2C19 | CYP2C19 Supersomes, luciferin-H EGE luminescence, 30 min | inhibition, % at 5 µM | hit rate 21% among 96,000 | AID 778;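 active = CYP2C19 inhibition above a set limit at 5 µM in the primary screen, cut at about 50% in these data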
CYP2C19 act – cytochrome P450 2C19 (human) activation. 96,000 tested, under 10 active. recombinant CYP2C19, luciferin-H EGE luminescence; active compounds read high; 0 = fully inhibited enzyme, 1 = untreated enzyme. activation factor at 5 µM. AID 1025;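 active = activation factor of at least 2 at 5 µM in the primary screen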
CYP2C9 act – increases human cytochrome P450 2C9 activity; P11712; recombinant CYP2C9, luciferin-H conversion, luminescence; active compounds read high; factor 1 = untreated enzyme, 0 = blocked; activation factor at 5 µM; hit rate 1.4% among 96,000;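 active = activation factor of 2 or more for CYP2C9 at a 5 µM dose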
Target sequence (P11712 whole entry, looked up): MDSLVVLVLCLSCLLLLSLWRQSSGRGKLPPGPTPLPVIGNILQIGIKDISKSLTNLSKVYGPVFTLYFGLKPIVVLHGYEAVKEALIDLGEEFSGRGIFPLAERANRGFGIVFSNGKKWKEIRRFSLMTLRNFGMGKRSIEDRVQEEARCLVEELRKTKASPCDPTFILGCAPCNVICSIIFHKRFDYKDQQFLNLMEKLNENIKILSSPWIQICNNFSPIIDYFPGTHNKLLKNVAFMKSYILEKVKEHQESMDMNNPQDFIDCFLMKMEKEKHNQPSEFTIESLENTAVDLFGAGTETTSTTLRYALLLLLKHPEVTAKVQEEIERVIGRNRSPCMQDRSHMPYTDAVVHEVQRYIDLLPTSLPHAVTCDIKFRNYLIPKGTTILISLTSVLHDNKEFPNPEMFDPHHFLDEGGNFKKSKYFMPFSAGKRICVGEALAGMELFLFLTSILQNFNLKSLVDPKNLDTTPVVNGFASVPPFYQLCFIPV
CYP2C9 inhib – human CYP2C9 inhibition; P11712; CYP2C9 Supersomes, luciferin-H conversion, luminescence; inhibition, % at 5 µM; hit rate 20% among 96,000; AID 777;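 active = blocking of liver enzyme CYP2C9 beyond about 50% at 5 µM, limit read from the data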
PostGolgi ctrl – yeast control strain growth, post-Golgi counter-screen. hit rate 5% among 98,000. efflux-deficient yeast background strain, growth absorbance A615, 16 h. inhibition, % at 10 µM
A number is an active result; i = inactive; nt = no result shown. Cut-off read from the data, not from the text of the source, unless noted: active = inhibition above about 30%; inactive = the rest.

SMILES	PostGolgi yeast	CYP2C19 inh	CYP2C19 act	CYP2C9 act	CYP2C9 inhib	PostGolgi ctrl
O=C(NCC(=O)N(CC1CCCO1)C1(C(=O)NC2CCCCC2)CCCCC1)c1ccccc1 (configuration not stated)	i	i	i	i	i	i
O=C(CCc1ccc(S(=O)(=O)N2CCOCC2)cc1)Nc1ccc(N2CCOCC2)cc1	i	i	i	i	i	i
CC(Nc1ccc(Br)cc1)C(=O)N/N=C/c1ccccc1OCc1ccccc1 (configuration not stated)	i	89	i	i	95	i
COc1cccc(NC(=O)c2ccccc2-c2nc(-c3ccc(Cl)cc3)no2)c1	i	69	i	i	83	35
CC(C)c1nnc(NC(=O)c2sc3ccccc3c2Cl)s1	i	i	i	i	i	34
Cc1nc(SCc2ccccc2C)n[nH]1	i	i	i	i	i	i
CC(C)(Oc1ccc(-c2ccco2)cc1)C(=O)O	i	i	i	i	i	i
CCOc1cc(/C=N/O)cc(Cl)c1OC	i	i	i	i	i	i
CCOC(=O)c1ccc(NC(=O)CSCc2ccco2)cc1	i	i	i	i	i	i
c1ccc(CN2c3ccccc3-c3nc4ccccc4n3C2c2ccccn2)cc1 (configuration not stated)	i	i	i	i	i	43
CC1CCC(C(=O)NC(C(=O)N2CCc3ccccc3C2)C(C)C)CC1 (configuration not stated)	i	i	i	i	i	i
COc1ccccc1CN(C(=O)c1ccco1)C(C(=O)NC1CCCC1)c1ccncc1 (configuration not stated)	i	63	i	i	i	i
O=C1CC(c2ccccc2)CC(O)=C1C=NCCN1CCN(C(=O)Nc2ccccc2)CC1 (configuration not stated)	i	i	i	i	i	i
CCCC(=O)Nc1ccc(-c2nc3cc(C)ccc3o2)cc1	i	i	i	i	i	30
CCOC(=O)c1c(COc2ccccc2)oc2ccc(O)cc12	i	i	i	i	i	i
CCOC(=O)c1c(-c2ccc(C)c(C)c2)csc1NC(=O)C1CC=CCC1C(=O)O (configuration not stated)	i	i	i	i	76	33
O=C(CCn1c(SCC(=O)NCc2ccco2)nc2ccccc2c1=O)NCCc1ccccc1	i	77	i	i	85	i
COCCn1ccc(O)c(Cc2ccccc2)c1=O	i	i	i	i	i	i
COC(=O)CSc1nnc(-c2ccc(S(=O)(=O)N3CCCCC3)cc2)o1	i	i	i	i	64	i
CCC1(C)Cc2c(sc3nc(SC)n(Cc4ccccc4)c(=O)c23)CO1 (configuration not stated)	i	i	i	i	90	i
COC(=O)COc1cc(C)cc2oc(=O)c(CC(=O)OC)c(C)c12	i	i	i	i	i	i
O=C(NCCCN1CCOCC1)c1cc2cc(Br)ccc2oc1=O	i	i	i	i	i	i
NC(=O)c1oc2ccccc2c1NC(=O)c1ccco1	i	i	i	3.7	i	i
Nc1ccc(NC(=O)c2cccs2)c(Cl)c1	i	i	i	i	i	i
CC(C)c1ccccc1-n1c(SCC(=O)N2CCN(c3ccccc3)CC2)nnc1-c1cccnc1	i	54.9	i	i	56.2	i
SMILES	PostGolgi yeast	CYP2C19 inh	CYP2C19 act	CYP2C9 act	CYP2C9 inhib	PostGolgi ctrl
CCOc1ccc(NC(=O)CC2C(=O)N(c3ccccc3)C(=O)N2Cc2ccccn2)cc1 (configuration not stated)	i	i	i	i	i	i
CCCC(=O)Nc1c(-c2cccs2)c(=O)c2ccccc2n1C	i	i	i	i	i	i
COc1ccc2c(CC(=O)N3CCc4ccccc43)coc2c1	i	63.7	i	i	i	i
Cc1noc(/C=C/N(C)C)c1S(=O)(=O)N1CCC(C(=O)O)CC1	i	i	i	i	i	i
Cc1nnc(SCC(=O)Nc2c(Cl)cccc2Cl)[nH]c1=O	i	i	i	i	62	i
CC(=O)N1CCN(c2ccc(NC(=O)c3ccccc3Br)cc2Cl)CC1	i	nt	nt	nt	nt	i
COc1ccccc1NC(=O)C1CCCCC1	i	i	i	i	i	i
COc1cccc(C(=O)NCC2CCN(c3ccc(S(=O)(=O)N4CCOCC4)cc3)CC2)c1	i	56	i	i	55	i
COc1cccc(NC(=O)c2oc3ccccc3c2NC(=O)c2ccc3c(c2)OCO3)c1	i	i	i	i	i	i
Cc1ccc(NC(=O)CCSc2nnnn2-c2ccc3c(c2)OCO3)cc1C	i	74	i	i	i	i
C=CCOC(=O)C1=C(C)Nc2nnnn2C1c1cccs1 (configuration not stated)	i	i	i	i	i	i
Cc1nc(SCC(=O)CC(=O)OC(C)C)c(C#N)c(C)c1C	i	64.5	i	i	i	i
CCCNC(=O)c1cccc(C(F)(F)F)c1	i	i	i	i	i	i
CC1(C)CC2(CCO1)OC(=O)CC2C(=O)Nc1cccc2ccccc12 (configuration not stated)	i	i	i	i	i	i
Cc1cccc(-n2ccnc2SCC(=O)Nc2ccc3c(c2)OCCO3)c1	i	i	i	i	70	i
OCc1ccccc1CNCc1ccccc1	i	62	i	i	i	i
Cc1cccc(NC(=O)Cc2coc3ccc4ccccc4c23)n1	i	88	i	2.3	i	i
CCOc1ccccc1N1CCN(C(=O)c2cccc(-c3ccc(O)cc3)c2)CC1	i	73.6	i	i	86.7	98.8
CCN1CCN(C(=O)c2cc3c(=O)n4ccccc4nc3n2Cc2ccccc2)CC1	nt	i	i	i	i	nt
Cc1c([C@H]2[C@@H](CC#N)C2(C)C)c2ccccc2n1C	i	i	i	i	i	i
CCCN(CCC)CCNc1c(N2CCN(C(=O)OCC)CC2)c(=O)c1=O	i	i	i	i	i	i
O=C(Nc1ccc2c(c1)OCO2)C1CCCN1C(=O)Nc1cccc(F)c1 (configuration not stated)	i	93.1	i	i	i	i
Cc1ccc(Cc2c(C)nc3nc(SCC(=O)NCc4ccco4)nn3c2C)cc1	i	i	i	i	55.9	i
c1ccc(-c2n[nH]nc2-c2ccccc2)cc1	i	i	i	i	i	30
O=C(CCn1c(=O)oc2ccccc21)N1CCc2ccccc21	i	i	i	i	i	i
CCn1c(=O)cc(NC2=NCC(C)CN2c2cccc(Cl)c2)n(C)c1=O (configuration not stated)	i	i	i	i	i	i
COc1ccc(NS(=O)(=O)c2cc(C)ccc2OC)cc1OC	i	82	i	i	i	i
Cc1cccc(N2CSC3=C(C#N)C(c4ccc(C)o4)CC(=O)N3C2)c1 (configuration not stated)	i	i	i	i	86	i
CCOCCn1c(CN2CCOCC2)nc2c1c(=O)[nH]c(=O)n2C	i	nt	nt	nt	nt	i
CC(=O)Oc1cc2oc(=O)c3c(c2cc1Cl)CCC3	i	i	i	i	i	i
